Laboratory results: PubChem BioAssay (NCI)
Compounds without any hit were thinned out: in the full panel of roughly 79,000, 15% have a hit. Values without a mark were called inactive. The source made the active and inactive calls. Rule as the data show it: active = growth inhibition above about 70%; inactive = the rest.

Test: NCI Yeast Anticancer Drug Screen. Data for the mlh1 rad18 strain (AID 175)
Settings: S. cerevisiae mlh1 rad18 strain growth inhibition, hits give high values
Protocol: Growth inhibition of yeast strains with defined genetic alterations is measured as a screen for potential anti-cancer activity. Selected strains with alterations in DNA damage repair or cell cycle control were exposed to compounds and growth inhibition was measured relative to vehicle treated controls. The strain used in this assay is mlh1 rad18

[1] = at 5.0 µM (retest, dose inferred, filed as 0.5)
[2] = at 50.0 µM (retest, dose inferred, filed as 5.0)

SMILES | growth inhibition [1] | growth inhibition [2] | growth inhibition (at 50.0 µM)
CC(=O)OC1CCC(C(C)(C)C)C(C)C1 (configuration not stated) | 3% | 47% | 29.5%
C/C=C/CSc1cc(NC(=S)c2ccsc2C)ccc1Cl | 6% | 89% (active) | 86.8% (active)
OC(Cn1cncn1)(Cn1cncn1)c1ccc(Cl)cc1Cl | 75% (active) | 81% (active) | 48.2%
COc1cc(C2C(C(=O)O)=C(C)Oc3cc4c(cc32)OCO4)cc(OC)c1OC (configuration not stated) | 68% | 85% (active) | 97.8% (active)
CC(=O)Oc1ccc2ccccc2c1CN(Cc1c(OC(C)=O)ccc2ccccc12)C(C)=O | 11% | 85% (active) | 55%
O=C(N/N=C/c1ccccc1O)c1ccccc1-n1cccc1 | 59% | 74% (active) | 63.1%
CCCCCCCCCCCCCCCC[NH][Ge]([NH]CCCCCCCCCCCCCCCC)([NH]CCCCCCCCCCCCCCCC)[NH]CCCCCCCCCCCCCCCC | 98% (active) | 95% (active) | 87.2% (active)
CCCCC1(C(O)CC)Sc2ccccc2N1C (configuration not stated) | -12% | 90% (active) | 56%
Cc1cc(O)c(/C=N/c2nc(-c3cccc([N+](=O)[O-])c3)cs2)c(=O)o1 | 54% | 99% (active) | 63.6%
CCOC(=O)CN1CCC(C(=O)CC2(O)C3(Cl)C4(Cl)C5(Cl)C(Cl)(Cl)C6(Cl)C4(Cl)C2(Cl)C6(Cl)C53Cl)CC1 (configuration not stated) | 62% | 99% (active) | 98.8% (active)
O=C1CSC(c2c[nH]c3ccccc23)N1c1cccc(Cl)c1 (configuration not stated) | -5% | 97% (active) | 84.5% (active)
COc1cnc2cc3c4c(cccc4c2c1)NC3=O | 75% (active) | 91% (active) | 86% (active)
COC(=O)c1cc(=O)n(-c2ccccc2C(F)(F)F)c(SC)n1 | 39% | 95% (active) | 99.5% (active)
CN(C)C(=S)S(=O)(=O)CCCCS(=O)(=O)C(=S)N(C)C | -3% | 7% | 81.8% (active)
